Here are results for 40 molecules from PubChem BioAssay (NCI).

This is part of a sample that, as a whole, favours compounds with a hit. Of some 83,000 tested, about 20% had one in any assay.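 Cells were grown in 96-well plates and exposed to the test compound at a single concentration for 48 hours; results are reported as percent growth, with values below 10 considered active.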 A number with no mark means an inactive call. Calls of active or inactive are those of the source.

The experiment concerns IGROV1 ovarian. The experiment can be described thus: NCI-60 one-dose screen, 48 h (100 = growth as untreated, 0 = no growth, -100 = all killed). Particulars: 10 µM unless noted. As to the method:
Growth inhibition of the IGROV1 human tumor cell line is measured as a screen for anti-cancer activity. Cells are grown in 96 well plates and exposed to the test compound for 48 hours. Compounds are tested at a single concentration, which is 10^-5 M for most compounds. The reported endpoint is percent growth (GI% or GIPRCNT), where numbers from 0 - 100% represent growth inhibition, and numbers from -100% - 0 represent cell death. For example, a value of 40 represents 60% growth inhibition. A value of 0 means no net growth occurred over the course of the experiment. A value of -40 indicates 40% of cells at the beginning of the experiment died by the end of the experiment. A value of -100 means all cells are dead at the end of the experiment.
NCI-60 Human Tumor Cell Lines Screen was performed using the standard one-dose NCI protocol, which is described in more detail at https://dtp.cancer.gov/discovery_development/nci-60/default.htm.
Compounds with GIPRCNT values below 10 were considered active. Activity score was based on GIPRCNT using the following formula: […]
Score is 0 for GIPRCNT values of 100 or above, 50 for GIPRCNT values of 0, and 100 for GIPRCNT values of -100.
`COc1cccc2c1C(=O)c1c(O)c3c(c(O)c1C2=O)C[C@@](O)(C(=O)CO)C[C@@H]3O[C@H]1C[C@H](N)[C@@H](O)[C@H](C)O1`: the growth is 18.4%.

For `CC(C)(O)C1CCCN1C(=O)c1ccccc1I` (stereo not given), the growth is 87.6%.

Regarding `C=C1C(=O)O[C@H]2[C@H]1CC/C(COC(=O)/C=C/c1c[nH]c3ccccc13)=C\CC[C@@]1(C)O[C@@H]21`, the growth is -69.7% (active).

`CC(=O)CCSc1ccc(OC(C)=O)cc1`: the growth was 114%.

In the case of `O=c1[nH]c(=O)[nH]c(=S)[nH]1`, the growth was 102%.

In the case of `CC1CCN(C(=O)OCc2nc3nc(Cl)nc(N4CCOCC4)c3[nH]2)CC1`, the growth was -68% (active).

Turning to `COc1cc(C2NC(c3cc(OC)c(OC)c(OC)c3)C(C#N)(C#N)C2(C#N)C#N)cc(OC)c1OC` (stereo not given), the growth is 106%.

For the molecule `COc1ccc(NC(=O)c2sc3nc(C)c(C(=O)c4ccc(OC)cc4)cc3c2N)cc1`, the growth was 50.2%.

As for `Cc1cc(C)c(C=O)c(C)c1`, the growth was 111%.

On to `CCCC/C(=N\N=C(N)N)c1ccc(F)cc1`, for which the growth is 45%.

Regarding `CC[C@@]12C=CCN3CC[C@]4(c5cc(NC(=O)COc6cc(OCC(=O)Nc7cc8c(cc7OC)N(C)[C@H]7[C@@](O)(C(=O)OC)[C@H](OC(C)=O)[C@]9(CC)C=CCN%10CC[C@]87[C@@H]%109)cc7oc(-c8ccccc8)cc(=O)c67)c(OC)cc5N(C)[C@@H]4[C@](O)(C(=O)OC)[C@H]1OC(C)=O)[C@H]32`, the growth is -70% (active).

Take `COc1ccc(C(=O)/C=C/c2c(OC)cc(OC)cc2OC)c(OC)c1`: the growth is 40.3%.

Turning to `O=C(N/N=C/c1ccc(F)cc1)c1ccccc1Nc1cccc(C(F)(F)F)c1`, the growth was 103%.

In the case of `O=C1Nc2c(ccc(Cl)c2Cl)/C1=C/c1ccc(O)cc1`, the growth was 42.6%.

For `Cn1c(COC(=O)NCCc2ccccn2)nc2c(N3CCOCC3)nc(Cl)nc21`, the growth is -92.3% (active).

Turning to `C#CCn1cc(C=C2C(=O)NC(=S)NC2=O)c2cc(Cl)ccc21`, the growth was -40.6% (active).

Turning to `BrC(Br)(Br)c1cnc2ccccc2n1`, the growth was 51.9%.

As for `CS(=O)(=O)c1ccc(-c2cc(-c3nnc(SCC(=O)Nc4ccc(C(=O)/C=C/c5ccc(Cl)cc5)cc4)n3-c3ccccc3)c3ccccc3n2)cc1`, the growth is 91.9%.

As to `CC(Oc1ccc(C(=O)NS(=O)(=O)C(C)(C)C)cc1C(F)(F)F)c1ccc(Oc2ccccc2)cn1` (stereo not given), the growth is 64.8%.

On to `COc1cc2nc(-c3ccc(C(F)(F)F)cc3)cc(OCCN3CCC(O)CC3)c2cc1OC`, for which the growth was 42.1%.

On to `CCC(C)N(CCNc1cc(OC)cc2cccnc12)CCC(C)C` (stereo not given), for which the growth was 66.4%.

With `Cc1ccc(-c2csc(/N=C3\C(=O)Nc4ccccc43)n2)cc1`, the growth was 25.3%.

With `COc1ccc(C2CC(n3nnnc3-c3ccccc3)=NN2)cc1` (stereo not given), the growth is 64.8%.

Regarding `O=C(NCCc1ccccn1)OCc1nc2nc(Cl)nc(N3CCOCC3)c2[nH]1`, the growth is 23.9%.

For the molecule `COc1ccc(-c2cnc(N)nc2-c2ccc(OC)cc2O)cc1`, the growth was 83.8%.

`COc1ccc(/C=C/C(=O)c2ccc(OC)c(OC)c2)cc1O`: the growth is 74.5%.

Regarding `O=C(CSc1nc2sc3c(c2c(=O)n1Cc1ccccc1)CCCC3)N1CCN(c2ccccc2)CC1`, the growth was 103%.

For the molecule `O=C(CN1CCOCC1)Nc1ccc2ncnc(Nc3ccc(Oc4cccc(C(F)(F)F)c4)c(Cl)c3)c2c1`, the growth was 9.01% (active).

Turning to `C=CCn1c(SCC(=O)Nc2ccc(C(=O)/C=C/c3cc(OC)c(OC)c(OC)c3)cc2)nnc1-c1cc(-c2ccc(S(C)(=O)=O)cc2)nc2ccccc12`, the growth is 72.8%.

Take `Fc1ccc2nc3c(cc2c1)CSc1nnc(-c2ccc[nH]c2=S)n1N3`: the growth is 86.7%.

As for `CCc1nc(C)cn1C(=O)OCc1nc2nc(Cl)nc(N3CCOCC3)c2[nH]1`, the growth is -48.1% (active).

As to `COc1ccc(-c2nc(N=Nc3c(O)[nH]c4ccccc34)nc(N3CCOCC3)c2C#N)cc1`, the growth was 87.8%.

`CN(C)Cc1c(-c2ccccc2)[nH]c2ccccc12`: the growth is 110%.

Regarding `COc1ccc(-c2nc(N/N=C/c3c[nH]c4ccccc34)nc(N3CCOCC3)c2C#N)cc1`, the growth is 80.9%.

Take `CCN1C(=O)N(CC)C2NC(SC)=NC21` (stereo not given): the growth is 102%.

Consider `Cc1[nH]n(-c2cccc(Cl)c2)c(=O)c1/C=C1\C=Nc2ccc(Br)cc21`, for which the growth was 19.3%.

Consider `ClCC1(Cn2cnc3c(Cl)nc(Cl)nc32)COC1`, for which the growth was 90.8%.

`N#Cc1ccc(-c2ccc3c(c2)NC(=O)/C3=C\c2ccc[nH]2)cc1`: the growth was 66.2%.

Regarding `COc1cc2nc(-c3ccc(C(F)(F)F)cc3)cc(OCCN3CCCC3)c2cc1OC`, the growth is 60.9%.

For the molecule `CCOC(=O)c1ccc(Nc2ccnc(SCC(=O)c3ccc(C#N)cc3)n2)cc1`, the growth was 79%.
